The record followed here is PubChem BioAssay (Tox21).

Results filed as inconclusive are left out. Unmarked numbers belong to inactive results. Active and inactive are the calls of the source. Calls follow the shape of the dose curve; as a rule, active = well fitted curve in the direction sought with a large enough effect in the repeat runs; inconclusive = weak or mixed curves; inactive = no such curve, though single readings can be large; an effect the other way counts as inactive or inconclusive.

Assay [1] can be described thus: qHTS RealTime-Glo MT Cell Viability Assay in HEK293 cells - 16 hour (AID 1224872). Also: top concentration of the series differs between compounds; nearly all actives have a fitted effect of over 50% in size. The gist of the method: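 Tox21 10K qHTS, HEK293, 600 cells/well, RealTime-Glo reagent co-dispensed with cells; 5 h preincubation, compound by pintool, 37 C, luminescence at 0–40 h.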
For orientation: Quantitative high-throughput screening tests each substance at several concentrations.

Assay [2] in a line: qHTS RealTime-Glo MT Cell Viability Assay in HepG2 cells - 8 hour (AID 1224873). Also: nearly all actives have a fitted effect of over 55% in size. In outline: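 Real-time viability: cells seeded at 600 per well together with NanoLuc and cell-permeant prosubstrate, compounds added after 5 h incubation. Luminescence tracked at 0, 8, 16, 24, 32 and 40 h of exposure.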
Assay [3] is described as follows: qHTS RealTime-Glo MT Cell Viability Assay in HEK293 cells - 40 hour (AID 1224874). Also: nearly all actives have a fitted effect of over 50% in size. The note with it: RealTime-Glo luminescence; max response: active compounds read low. In outline:
(§1)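 Cells were seeded together with NanoLuc luciferase and a prosubstrate that viable cells reduce to a luciferase substrate. After a 5 h incubation at 37 C/5% CO2, compounds were added and luminescence was measured repeatedly during 40 h of treatment.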

Assay [4] is described as follows: A CellTox Green Cytotoxicity Assay to monitor cytotoxicity in HEK293 cells - 24 hour (AID 1224875). Also: series mostly up to about 77 µM; nearly all actives have a fitted effect of over 45% in size. The gist of the method: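 Nonlytic real-time cytotoxicity: HEK293 + CellTox Green reagent plated, 5 h preincubation, pintool compound addition (23 nL in DMSO), 37 C for 40 h, fluorescence measured at successive time points.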
The nature of assay [5]: A CellTox Green Cytotoxicity Assay to monitor cytotoxicity in HepG2 cells - 16 hour (AID 1224876). Also: nearly all actives have a fitted effect of over 45% in size. In outline: (§2)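 Read-out is fluorescence of a cyanine dye excluded from live cells that stains DNA of dead HepG2 cells, with signal proportional to cytotoxicity. Plates were read at 0, 8, 16, 24, 32 and 40 h after compound addition.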
Assay [6] can be described thus: qHTS RealTime-Glo MT Cell Viability Assay in HepG2 cells - 32 hour (AID 1224877). Also: nearly all actives have a fitted effect of over 55% in size. In outline: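 Cells + NanoLuc/prosubstrate dispensed (600 cells/well) → 5 h at 37 C/5% CO2 → compounds in DMSO transferred → 40 h incubation at 37 C, luminescence read at 0, 8, 16, 24, 32, 40 h.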
A short description of assay [7]: A CellTox Green Cytotoxicity Assay to monitor cytotoxicity in HepG2 cells - 24 hour (AID 1224878). Also: nearly all actives have a fitted effect of over 45% in size. In outline:
as §2

Assay [8] in a line: A CellTox Green Cytotoxicity Assay to monitor cytotoxicity in HepG2 cells - 40 hour (AID 1224879). Also: nearly all actives have a fitted effect of over 40% in size. The gist of the method: as §2
Assay [9] in a line: qHTS RealTime-Glo MT Cell Viability Assay in HEK293 cells - 0 hour (AID 1224880). Also: nearly all actives have a fitted effect of over 45% in size. Also: potency is read from the fitted curve at half-maximal effect. The gist of the method:
as §1
% is scaled to controls: 0 for no effect and ±100 for the full control effect.

`CCNS(=O)(=O)c1ccc(C)cc1`: the Potency entry in assay [1], in assay [6], in [8] and in assay [9] was “inactive” each time. In addition, the molecule was called inactive in assay [2], in assay [4], in assay [5] and in assay [7]. In addition, the max response in [3] is 0.516%.

For `Cc1ncc([C@@H](CCCCCCc2ccc3c(n2)NCCC3)CC(=O)O)cn1`, the Potency result in assay [1], in assay [6], in assay [8] and in [9] was “inactive” each time. In addition, the molecule was called inactive in [2], in assay [4], in assay [5] and in [7]. In assay [3], the max response was 4.72%.

As to `C=CCOCC(O)CO` (stereo unspecified), the Potency entry in assay [1], in assay [6] and in assay [9] was “inactive” in each case. Moreover, the call in assay [2] was inactive. In addition, the max response in assay [3] was 16.5%.

For the molecule `CC(C)(N)C#N`, the Potency entry in [1], in [6] and in assay [9] was “inactive” each time. Also, the call in [2], in [4], in assay [5] and in [7] was inactive. In addition, the max response in assay [3] was -0.492%.

Take `CC/C=C\CCOC(C)OCC` (stereo unspecified): the Potency result in assay [1], in assay [6], in [8] and in assay [9] was “inactive” each time. Besides, the result in assay [2], in assay [4], in assay [5] and in assay [7] was inactive. Further, the max response in assay [3] was 3.36%.

As for `CC(C)C(=O)OC(=O)C(C)C`, the Potency entry in assay [1], in assay [6], in [8] and in assay [9] was “inactive” throughout. The call in assay [2], in assay [4], in [5] and in [7] was inactive. The max response in [3] is 3.07%.

In the case of `CCCC(=O)O[C@]1(C(=O)CC)CC[C@H]2[C@@H]3CCC4=CC(=O)CC[C@]4(C)[C@H]3[C@@H](O)C[C@@]21C`, the Potency result in assay [1], in assay [6] and in assay [8] was “inactive” each time. For the same molecule, the call in assay [2], in [4], in [5] and in [7] was inactive. Also, in [9], the Potency is 12 µM (active).

Consider `CC(C)COC(=O)c1ccc(N)cc1`, for which the Potency entry in assay [1], in assay [6], in assay [8] and in assay [9] was “inactive” throughout. For the same molecule, the outcome in assay [2], in assay [4] and in assay [5] was inactive. Also, the max response in assay [3] is -12.8%.

For the molecule `CC1=CCC(O)(C(C)C)CC1` (stereo unspecified), the Potency result in assay [1], in [6] and in assay [9] was “inactive” in each case. Besides, the call in assay [2], in assay [4] and in [5] was inactive. For the same molecule, the max response in assay [3] is 2.79%.

Turning to `C[N+]12CCC(CC1)C(OC(=O)C(O)(c1ccccc1)c1ccccc1)C2` (stereo unspecified), the Potency result in assay [1], in assay [6], in [8] and in [9] was “inactive” each time. The call in assay [2], in assay [4], in [5] and in assay [7] was inactive. The max response in assay [3] was 4.99%.

For the molecule `C1CCC2(CCCCO2)OC1`, the Potency entry in [1], in [6], in [8] and in assay [9] was “inactive” each time. Also, the call in [2], in assay [4] and in assay [5] was inactive. Besides, the max response in assay [3] was -6.53%.

For `CC1=NN(c2cc(S(=O)(=O)O)ccc2Cl)C(=O)C1N=Nc1ccccc1` (stereo unspecified), the Potency result in assay [1], in assay [6], in [8] and in [9] was “inactive” in each case. For the same molecule, the molecule was classed as inactive in [2], in [4], in [5] and in assay [7]. Besides, the max response in assay [3] is 8.94%.

As for `CCCCCC(=O)OCCc1ccccc1`, the Potency entry in [1], in assay [6], in assay [8] and in [9] was “inactive” throughout. For the same molecule, the result in assay [2], in assay [4], in assay [5] and in assay [7] was inactive. For the same molecule, the max response in assay [3] is 5.56%.

Turning to `CCN(CC#N)c1cccc(C)c1`, the Potency entry in [1], in assay [6], in assay [8] and in [9] was “inactive” throughout. For the same molecule, the molecule was classed as inactive in assay [2], in assay [4], in assay [5] and in assay [7]. Also, the max response in [3] is 13%.

As to `CCCCN(CCC(=O)OCC)C(C)=O`, the Potency result in assay [1], in assay [6], in assay [8] and in [9] was “inactive” throughout. Besides, the molecule was called inactive in [2], in [4], in assay [5] and in [7]. In assay [3], the max response was 0.53%.

Consider `O=S(=O)(O)c1cccc(S(=O)(=O)O)c1`, for which the Potency entry in assay [1], in [6], in [8] and in [9] was “inactive” throughout. The molecule was classed as inactive in [2], in assay [4], in assay [5] and in assay [7]. Also, the max response in assay [3] was 15.6%.

With `C=CCCCCCCCCC(=O)OCC`, the Potency result in [1], in assay [6] and in assay [9] was “inactive” in each case. The molecule was classed as inactive in assay [2], in [4], in assay [5] and in [7]. Moreover, the max response in [3] is 3.1%.

As to `CC(=O)C1CCCCC1=O` (stereo unspecified), the Potency entry in assay [1], in assay [6], in [8] and in assay [9] was “inactive” in each case. Besides, the outcome in [2], in [4], in [5] and in assay [7] was inactive. In addition, in assay [3], the max response is 15.3%.
